Compounds with a hit are over-represented: about 1.4% of the library has one in this group of screens.
PTHR1 ag – PTHR1 (human) receptor agonism; Q03431; HEK293 GP2 PTHR1 cells, GloSensor cAMP luminescence, 1 h; Potency, µM (titrated, usually from 115 µM), hits mostly activators; 0.075% of 410,000 active; AID 743266; further: nearly all actives have a fitted effect of over 55% in size
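HEK-293-derived GP2 cells expressing PTHR1 and a GloSensor cAMP reporter, 3,000/well, plated overnight, given luciferin plus IBMX (each 0.5 mM as added) for 1 h at 37 °C, then compound for 1 h at 37 °C. Luminescence was read after 15 min at room temperature.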
KCNH2 3.1 block – inhibitors of human KCNH2 3.1 potassium channel isoform. activity change, % (tested at about 1.8 µM). U2OS KCNH2 3.1, thallium flux FluxOr; stronger effect = lower value. 0.95% of 340,000 active;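 active means maximum activity change below -70%; inconclusive means maximum activity change from -70% to -50%; inactive means maximum activity change above -50%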;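 further: thallium influx rate constant from kinetic fluorescence after stimulation buffer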
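Channel expression came from 3.1 mutant virus (1.77 x 10^8 /mL) applied to suspended U2OS cells for 4 h. Flux was tracked with FluxOr dye plus Red40 quencher, and kinetic rate constants normalized to controls.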
Glioma ERSR ind – ER stress response induction in glioma; U87-MG GRP78 promoter luciferase reporter, 16 h; 0.02% of 420,000 active; Potency, µM, hits mostly activators; further: series mostly up to about 76 µM; nearly all actives have a fitted effect of over 35% in size
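Stably transfected U87-MG glioma cells carrying a GRP78-based luciferase sensor; 16 h compound incubation. Luminescence end-point read 10 min after Bright-Glo addition at room temperature.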
KCNH2 WT inh – inhibitors of human wildtype KCNH2 potassium channel | 0.37% of 340,000 active | AID 720551 | U2OS, BacMam KCNH2, thallium flux FluxOr; stronger effect = lower value | activity change, % at 1.84 µM;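 active means maximum activity change below -70%; inconclusive means maximum activity change between -70% and -50%; inactive means maximum activity change above -50%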
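U2OS cells transduced with wild-type KCNH2 virus are loaded with FluxOr dye for 45 min, and thallium flux is measured in kinetic reads before and after stimulation buffer. Rate constants are normalized to DMSO controls.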
RXFP1 antag – RXFP1 (human) relaxin receptor antagonism. Q9HBX9. activity change, negative = inhibition, % at 57.5 µM. HEK293-RXFP1, relaxin-stimulated cAMP HTRF, 30 min; stronger effect = lower value. 0.59% of 350,000 active;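 active means activity change of -60% or lower, but not beyond a set lower limit; inconclusive means change between -60% and -40%, or beyond the set limit; inactive means change above -40%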
Target sequence (Q9HBX9 whole entry, looked up): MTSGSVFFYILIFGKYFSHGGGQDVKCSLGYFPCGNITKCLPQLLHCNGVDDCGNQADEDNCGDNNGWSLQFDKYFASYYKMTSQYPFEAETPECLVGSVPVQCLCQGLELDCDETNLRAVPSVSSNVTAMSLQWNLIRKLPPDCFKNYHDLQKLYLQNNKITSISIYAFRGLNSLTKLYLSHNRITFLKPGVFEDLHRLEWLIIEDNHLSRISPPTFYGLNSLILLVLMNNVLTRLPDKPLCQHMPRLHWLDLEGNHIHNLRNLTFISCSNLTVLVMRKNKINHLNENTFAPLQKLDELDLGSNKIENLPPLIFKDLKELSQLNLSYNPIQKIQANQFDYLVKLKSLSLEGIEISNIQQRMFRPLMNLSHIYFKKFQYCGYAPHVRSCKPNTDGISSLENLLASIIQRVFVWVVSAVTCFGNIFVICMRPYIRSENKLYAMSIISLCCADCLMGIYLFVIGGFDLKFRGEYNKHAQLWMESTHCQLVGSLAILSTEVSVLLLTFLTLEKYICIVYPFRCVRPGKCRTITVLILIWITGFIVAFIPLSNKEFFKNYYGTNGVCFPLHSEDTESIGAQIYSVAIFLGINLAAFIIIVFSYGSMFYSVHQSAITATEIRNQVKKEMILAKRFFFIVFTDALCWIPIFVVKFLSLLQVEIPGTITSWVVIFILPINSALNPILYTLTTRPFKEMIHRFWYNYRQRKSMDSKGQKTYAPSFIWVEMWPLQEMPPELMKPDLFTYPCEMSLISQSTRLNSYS
RXFP1 ag – agonists of human relaxin receptor RXFP1; Q9HBX9; HEK293T-RXFP1 cAMP TR-FRET, 30 min; response scale: percent of porcine relaxin response, buffer zero; Potency, µM (titrated, usually from 57.5 µM), actives largely listed as activators; 0.3% of 370,000 active; AID 2676; further: nearly all actives have a fitted effect of over 60% in size
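HEK293T cells stably expressing RXFP1 were pretreated with the PDE4 inhibitor Ro 20174, exposed to compounds for 30 min at 37C, lysed, and cAMP was read by TR-FRET. Data normalized to buffer (basal) and 29 nM porcine relaxin (100%).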
Hits are given with their value; – = inactive; ? = inconclusive; · = no result given. Unless noted, the call rests on the fitted dose curve; in most records, active means well fitted curve in the direction sought with a large enough effect; inconclusive means small, poorly fitted or top-dose-only effect, or another doubt; inactive means no such curve, though single readings can be large; an effect the other way counts as inactive or inconclusive.

SMILES | PTHR1 ag | KCNH2 3.1 block | Glioma ERSR ind | KCNH2 WT inh | RXFP1 antag | RXFP1 ag
Nc1nonc1-n1nnc(C(=O)N/N=C/c2ccc(OCc3cccc(Cl)c3)cc2)c1CN1CCCCC1 | – | – | – | – | – | –
COc1ccc2c(CN3CCN(Cc4ccccc4)CC3)cc(=O)oc2c1 | – | -108 | – | -79 | – | ·
CC1=NOC(=O)/C1=C\c1ccc(-c2ccccc2Br)o1 | – | – | – | – | – | 18µM
O=C(N/N=C/c1ccccc1C(=O)O)c1cc(-c2ccc3c4c(cccc24)CC3)n[nH]1 | – | – | – | – | -65 | –
Cc1ccc(C(=O)/C=C/c2ccccc2[N+](=O)[O-])cc1 | – | – | ? | – | – | –
Cc1nn(CC(=O)OCCOc2ccc(Br)cc2)c(C)c1[N+](=O)[O-] | – | -73.3 | – | – | – | –
Cc1ccccc1NC(=O)Cn1nnc(S(=O)(=O)c2ccc(C(C)(C)C)cc2)c1N | – | – | – | – | · | –
COc1ccccc1C1CCN(Cc2ccc3ccccc3c2)CC1 | – | -188 | – | -209 | – | –
CCCCC(=O)Nc1ccc(C(=O)NNC(=S)NC(=O)c2cccs2)cc1 | – | – | – | – | – | –
O=[N+]([O-])c1ccc(O)c(C=Nc2cccc3ncccc23)c1 | – | · | – | – | – | –
O=C(OC1CCOC1=O)c1ccc2ncsc2c1 (stereo unspecified) | – | – | – | – | – | –
CCCn1c(N)c(C(=O)CN(C)CC(=O)Nc2ccc(C)cc2)c(=O)[nH]c1=O | – | – | – | – | – | –
COc1cccc(Oc2ncnc(N)c2[N+](=O)[O-])c1 | – | – | – | – | – | –
COC(=O)C(Cc1csc2ccc(Cl)cc12)NC(=O)c1ccc(Cl)cc1 (stereo unspecified) | – | – | – | – | -68 | –
CN1CCN(c2ccc(NC(=S)NC(=O)c3cccc4c(Cl)cccc34)cc2)CC1 | – | -90.6 | – | – | – | –
CCC(C(=O)NC1CCCCC1)n1c(SCc2ccccc2F)nc2ccncc21 (stereo unspecified) | – | -117.9 | – | – | – | –
CC(C)(C)c1ccc(OCCC(=O)OCC(=O)NC2CCCCC2)cc1 | – | – | – | – | – | –
COc1cccc(CN2CCNC(=O)C2CC(=O)N(C)Cc2nc(C)cs2)c1OC (stereo unspecified) | – | – | – | – | – | –
CN1C(=O)C(C)(C)N(C(=O)c2cccc([N+](=O)[O-])c2)c2ccccc21 | – | -100 | – | – | – | –
CCN(CCCNC(=O)c1ccc(Sc2ccc(Cl)cc2)c(NC(C)=O)c1)c1cccc(C)c1 | – | · | – | · | – | –
O=C(COC(=O)CNC(=O)c1ccccc1)NC12CC3CC(CC(C3)C1)C2 | – | – | – | -81 | – | ·
OCC[C@@H]1C[C@@H](O)[C@H](O)[C@@]2(CCc3ccccc3O2)O1 | – | – | – | -169 | · | –
O=C(C1CCCN1S(=O)(=O)c1cccc2nsnc12)N1CCN(c2ccccc2)CC1 (stereo unspecified) | – | – | – | – | – | –
O=C(CN1CCC(n2nnc3cc(C(F)(F)F)ccc32)CC1)Nc1ccc2c(c1)CCC2 | – | -78 | – | – | – | –
O=C(Nc1ccc(N2CCOCC2)c(S(=O)(=O)Nc2cc(Cl)ccc2Cl)c1)c1cccnc1 | – | – | – | – | – | –
SMILES | PTHR1 ag | KCNH2 3.1 block | Glioma ERSR ind | KCNH2 WT inh | RXFP1 antag | RXFP1 ag
Cc1cccc(CN2C(=O)/C(=C\c3ccc(C(=O)NCCN4CCOCC4)cc3)Sc3ccccc32)c1 | – | -81 | – | – | -87 | –
OCC[C@@H]1C[C@H](O)[C@@H](O)[C@@]2(OCc3ccccc32)O1 | – | -136 | – | – | · | –
Cc1cccc(C)c1NC(=O)Cn1c(=O)n(CCCS(=O)(=O)C2CCCCC2)c(=O)c2ccccc21 | – | · | – | · | · | –
CC(=O)C1=C(c2ccc(Cl)c(Cl)c2)N(C(C)=O)n2c(nnc2C2CCCCC2)S1 | – | · | – | · | – | –
CCc1cccc(C)c1NS(=O)(=O)c1ccc(-n2cccn2)cc1 | ? | · | – | · | · | –
N#CC1=C(N)NC(SCc2ccc(Br)cc2)=C(C#N)C12CCCCC2 | – | – | – | – | · | –
Cc1ccc(/C=N/N2CCN(c3ccccc3)CC2)cc1 | – | – | – | – | – | –
CSc1ccccc1NC(=O)CN(C)CC(=O)Nc1cc(C)ccc1C | – | -76 | – | – | – | –
COc1ccc2nc(Cl)c(C3CC(c4ccco4)=NN3C(=O)CCCC(=O)O)cc2c1 (stereo unspecified) | – | – | – | – | – | ?
COC(=O)c1ccc(CCc2cc(O)c(Br)cc2O)cc1 | – | – | – | – | -96 | ·
COc1cccc(CC2(CO)CCCN(Cc3cn[nH]c3-c3ccc(F)cc3)C2)c1 (stereo unspecified) | – | – | – | – | – | –
CCOC(=O)c1cnc(SCc2cccc3ccccc23)nc1N | – | -133 | – | – | – | –
Cc1ccc(OCC(=O)Nc2ccc3c(c2)nc(CCN2CCCCC2)n3C)cc1 | – | ? | – | – | – | –
COc1ccc(CC(=O)OCC(=O)c2ccc[nH]2)cc1 | – | – | – | -284 | – | –
Cc1cccc2sc(N(CCCN(C)C)C(=O)c3ccc4ncsc4c3)nc12 | – | – | – | – | – | –
CCN(CC)S(=O)(=O)c1ccc(NC(=O)CSc2cccc[n+]2[O-])cc1 | – | – | – | – | – | –
COc1ccc(N(C(=O)CCl)C(C(=O)NC2CCCCC2)c2cccnc2)cc1 (stereo unspecified) | – | – | – | – | · | –
N#Cc1ccc(N2C(=O)[C@@H]3C(C(=O)c4ccc5ccccc5n4)=NN[C@@H]3C2=O)cc1 | – | – | – | -97.6 | – | –
OCC[C@H]1C[C@@H](O)[C@H](O)[C@]2(OCc3ccccc32)O1 | – | -89 | – | – | · | –
O=C(CN1CCN(S(=O)(=O)c2ccc(Br)cc2)CC1)Nc1ccc(F)cc1F | – | -92 | – | – | – | –
Cc1nc2cccnc2n1-c1cccc(C(=O)N2CCN(c3cccc(Cl)c3)CC2)c1 | – | · | – | · | -63.8 | –
CN(C)CCCN(C(=O)CCSc1ccccc1)c1nc2cc3c(cc2s1)OCO3 | – | – | – | – | – | –
Cc1ccc2cc(/C=C(\C#N)C(N)=O)c(N3CCCCC3)nc2c1 | – | – | – | – | – | –
CCn1c(SCC(=O)NC(=O)NCc2ccco2)nc2sc(C)c(C)c2c1=O | – | – | – | – | -69 | –
CC1CCN(C(=O)CCCOc2ccc(Cl)cc2)CC1 | – | – | – | – | – | –
O=C(Nc1ccc2nc(-c3ccco3)[nH]c2c1)c1cccs1 | – | – | – | – | – | –

Screening results (PubChem)
